Compound activity as filed in PubChem.
PNC assembly inh = High Content Assay for Compounds that inhibit the Assembly of the Perinucleolar Compartment; PC3M PTB-GFP, PNC prevalence imaging, 16 h; stronger effect = lower value; activity change (PNC), negative = inhibition, % at 10 µM; actives 3.1% (n = 140,000);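 active = readout at or below -70, meaning at least 70% loss of cells showing the perinucleolar compartment, a nuclear body marking cancer cells; inconclusive = readout between -30 and a set limit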;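 also: plate controls were DMSO wells for no effect and camptothecin positive control wells for full effect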
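Compounds are pinned in duplicate onto adhered PC3M cells stably expressing GFP-tagged PTB and incubated 16 h at 37 C. Cells are then fixed, nuclei stained with Hoechst, and PNC-positive cells counted.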
HPGD block = qHTS Assay for Inhibitors of HPGD (15-Hydroxyprostaglandin Dehydrogenase). 15-hydroxyprostaglandin dehydrogenase [NAD(+)] (Homo sapiens), P15428. purified HPGD, NADH fluorescence kinetic, PGE2 substrate. Potency, µM, for the others: at the highest dose activity change, negative = inhibition, hits mostly inhibitors. actives 4.3% (n = 150,000). AID 894, 2007; also: potency is read from the fitted curve at half-maximal effect
Target sequence (P15428 whole entry, looked up): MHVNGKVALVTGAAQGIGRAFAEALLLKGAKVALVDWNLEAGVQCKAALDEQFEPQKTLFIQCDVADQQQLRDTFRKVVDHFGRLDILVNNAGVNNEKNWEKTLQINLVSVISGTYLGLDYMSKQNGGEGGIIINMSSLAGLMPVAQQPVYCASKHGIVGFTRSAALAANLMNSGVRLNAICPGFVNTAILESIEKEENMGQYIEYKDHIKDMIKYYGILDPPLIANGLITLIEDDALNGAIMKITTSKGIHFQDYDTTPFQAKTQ
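NADH formation kinetics: reaction with 30 uM PGE2 and 1 mM NAD+ (final), 20 nM enzyme, Tris-HCl pH 8 with Tween 20, after 15 min compound preincubation at room temperature. Fluorescence change, last versus first of five reads.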
ALDH1A1 block = qHTS Assay for Inhibitors of Aldehyde Dehydrogenase 1 (ALDH1A1); Aldehyde dehydrogenase 1A1 (Homo sapiens), P00352; Purified ALDH1A1, NADH fluorescence, propionaldehyde substrate; Potency, µM (top dose mostly 75.3 µM), for inactives: at the top dose activity, negative = inhibition, usual class: inhibitors; actives 7.3% (n = 220,000);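 also: potency is read from the fitted curve at half-maximal effect; plate controls were no enzyme wells and a reference inhibitor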
An asterisk follows results filed as active; [ ] = dose if it differs, or a comment. An excerpt weighted towards active compounds, which were near 11% of everything screened. Unless noted, calls follow the shape of the dose curve; as a rule, active = well fitted inhibition curve with a large enough effect (not every such curve was filed as active); inconclusive = small, poorly fitted or top-dose-only effect, or another doubt; inactive = no such curve, though single readings can be large or run the other way. Unless noted, % is scaled to controls: 0 for no effect and ±100 for the full control effect.

For COc1cc(-c2coc3cc(OC)c(OC)c(OC)c3c2=O)cc(OC)c1OC the results were HPGD block -4.9% and ALDH1A1 block 3.0%.
`C[C@H]1Cc2c(-c3ccccc3)nc3c(c2CO1)CN(S(=O)(=O)c1ccc(C#N)cc1)CC3` gave HPGD block -1.0% and ALDH1A1 block 14.3%[13.5 µM].
Screening CN1CCN(C(=O)C2(NC(=O)Nc3ccccc3Cl)CCCCC2)CC1 returned PNC assembly inh inconclusive, HPGD block -4.3% and ALDH1A1 block 5.7%.
`Cc1cccc(-n2c(=O)c3c(n4cnnc24)-c2ccccc2CC32CCCCC2)c1` gave PNC assembly inh 45.2, HPGD block -2.4% and ALDH1A1 block 1.5%.
Screening CN1CCN(c2nc(-c3cccnc3)nc3ccccc23)CC1 returned PNC assembly inh inconclusive, HPGD block -12.5% and ALDH1A1 block -0.7%.
Screening Nc1nnc(-c2ccc(F)cc2)s1 returned PNC assembly inh 17.7, HPGD block -17.0% and ALDH1A1 block -9.1%.
For O=C1CNC(=O)/C(=C/c2ccco2)N1 the results were ALDH1A1 block -1.4%.
`CCCCC(=O)N(CCOC)c1nnc(-c2ccccc2C)s1` gave ALDH1A1 block -4.5%.
`COc1cc(OC)c([C@@H]2O[C@H](CO)[C@@H](O)[C@H](O)[C@H]2O)c(OC)c1` gave HPGD block -1.7% and ALDH1A1 block 1.3%.
For CCCCc1cc(O)c(CCCC)c(O)c1 the results were PNC assembly inh 33.1, HPGD block inconclusive and ALDH1A1 block 2.4%.
For O=C(NC1CCCCC1)N1CCN(c2ncccn2)CC1 the results were PNC assembly inh -83.4*, HPGD block -5.5% and ALDH1A1 block -5.9%.
Cc1nn(-c2ccccc2)c(Cl)c1C(=O)NCC(C)C was read as PNC assembly inh -20.3, HPGD block 10µM* and ALDH1A1 block 10.7%.
For O=C(c1cccs1)N1CCN(Cc2ccncc2)CC1 the results were PNC assembly inh inconclusive, HPGD block -1.2% and ALDH1A1 block inconclusive.
For O=C(CSc1n[nH]c(-c2ccccc2)n1)Nc1ccc(N2CCOCC2)cc1 the results were ALDH1A1 block 22.4µM*.
Screening Cc1nn(CC(=O)NCc2cccc3ccccc23)c(=O)c2ccccc12 returned PNC assembly inh 12.2, HPGD block inconclusive and ALDH1A1 block 9.0%.
CCCS(=O)(=O)c1nc(S(=O)(=O)c2ccc(C)cc2)c(N2CCc3ccccc3C2)s1 was read as PNC assembly inh inconclusive, HPGD block -16.6% and ALDH1A1 block 1.41µM*.
For Cc1csc(NC(=O)CCNC(=O)c2ccccc2Cl)n1 the results were ALDH1A1 block 6.3%.
For CC(=O)O[C@H](C(=O)O[C@@H]1C[C@@H](CCC[C@H]2O[C@H](C(=O)OC(C)C)CC[C@@H]2C)O[C@@H](CC#N)C1)c1ccccc1 the results were HPGD block -9.5% and ALDH1A1 block -5.3%.
For CC(=O)N(Cc1cc2c(C)cc(C)cc2[nH]c1=O)C1CCCCC1 the results were PNC assembly inh -16.3, HPGD block -22.1% and ALDH1A1 block inconclusive.
Screening N/C(CN1CCCC1=O)=N\OC(=O)c1ccccc1Cl returned PNC assembly inh -87.1*, HPGD block -14.1% and ALDH1A1 block 17.0%.
`O=C(O)c1ccc(C(=O)Nc2cccc3ccccc23)c(C(=O)O)c1` gave HPGD block -25.1% and ALDH1A1 block -18.9%[13.5 µM].
`CC#CCN1c2ccccc2[C@]23C[C@@H](C(=O)OC)N(S(=O)(=O)c4ccc(C(F)(F)F)cc4)C2=NC(C(=O)OC)=C(C(=O)OC)[C@H]13` gave HPGD block 1.9% and ALDH1A1 block 1.8%[13.5 µM].
Screening O=C1C(Cl)=C(NCC2CCCO2)C(=O)N1c1ccccc1 (configuration not stated) returned PNC assembly inh 7.8 and ALDH1A1 block 4.8%.
O=C(N/N=C/c1ccc(Cl)cc1Cl)C1CCN(c2ncc(C(F)(F)F)cc2Cl)CC1 was read as PNC assembly inh 97.0, HPGD block -22.4% and ALDH1A1 block 3.55µM*.
Cc1ccc(-n2cc(C(=O)c3ccccc3O)cn2)cc1 was read as PNC assembly inh 16.2, HPGD block inconclusive and ALDH1A1 block inconclusive.
`COc1cccc(N2CCN(C(=O)c3nc4nc(C)cc(C)n4n3)CC2)c1` gave ALDH1A1 block 16.0%.
Screening CC1=CC(C)(C)Nc2ccc(OC(=O)c3ccco3)cc21 returned PNC assembly inh 36.4, HPGD block -19.5% and ALDH1A1 block 5.3%.
`CCC(=O)NC(=S)NNC(=O)c1ccc([N+](=O)[O-])cc1` gave PNC assembly inh 61.1, HPGD block -26.9% and ALDH1A1 block 20µM*.
`O=C(C1CCN(Cc2ccccc2)CC1)N1CCCC1` gave PNC assembly inh 0.0, HPGD block -10.7% and ALDH1A1 block -4.9%.
CN1CCN(C2=Cc3cc(Cl)ccc3Sc3cc(F)ccc32)CC1 was read as PNC assembly inh 43.3, HPGD block -29.0% and ALDH1A1 block -9.6%.
C/C(=N\NC(=O)c1cccc(N/N=C(\C)c2cc(O)ccc2O)c1)c1cc(O)ccc1O was read as ALDH1A1 block 7.94µM*.
`CC(C)CC(NC(N)=O)C(=O)OCC(=O)Nc1ccc(OC(F)F)cc1` (configuration not stated) gave ALDH1A1 block 3.5%.
`CCOC(=O)C1CCC(CNCc2ccccc2C)CC1` (configuration not stated) gave ALDH1A1 block -0.1%.
For CCCSC1=C(C#N)C(c2ccc(Cl)cc2Cl)CC(=O)N1 (configuration not stated) the results were PNC assembly inh inconclusive, HPGD block 31.6µM* and ALDH1A1 block 20µM*.
For COc1ccc(Sc2ccccc2CN(C)C)cc1OC the results were PNC assembly inh 14.9, HPGD block -3.9% and ALDH1A1 block -7.4%.
CSc1ccccc1OC1CCN(Cc2ccccc2)CC1 was read as PNC assembly inh -109.1*, HPGD block -13.2% and ALDH1A1 block -1.7%.
`O=C(Nc1ccc(SC(F)F)cc1)C12CCC(CC1)C2` gave PNC assembly inh -112.6*, HPGD block -4.3% and ALDH1A1 block -1.4%.
Screening COc1ccc(OC)c(C2C=C(c3ccc(C)c(C)c3)Nc3nnnn32)c1 (configuration not stated) returned PNC assembly inh -24.6, HPGD block -19.0% and ALDH1A1 block 20µM*.
`Cc1cccn2c1nc(=S)n2C(=O)c1ccco1` gave PNC assembly inh 26.7, HPGD block inconclusive and ALDH1A1 block -10.1%.
CN(C)S(=O)(=O)c1ccc(Cl)c(NC(=O)COC(=O)/C=C/c2cnc3ccccc3n2)c1 was read as ALDH1A1 block 9.4%.
Screening Nc1nc(SCc2ccc(Cl)cc2)[nH]c(=O)c1-c1ccccc1 returned PNC assembly inh inconclusive, HPGD block -6.5% and ALDH1A1 block inconclusive.
Screening CCC(CC)C1C(C#N)=C(N)SC(N)=C1C#N returned PNC assembly inh 1.7, HPGD block -22.0% and ALDH1A1 block inconclusive.
`Cn1c(=O)c2c(nc(SCCCC#N)n2Cc2ccccc2F)n(C)c1=O` gave PNC assembly inh -21.5, HPGD block -7.1% and ALDH1A1 block 2.82µM*.
